The panel holds about 83,000 compounds, 20% with a hit somewhere; the sample as a whole holds those more often.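 Compound tested at a single concentration for 48 hours in 96-well plates; a percent growth value below 10 was scored as active.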 Unmarked numbers belong to inactive results. Calls of active or inactive are those of the source.
How the values were obtained:
Assay in all cases: NCI-60 one-dose screen, 48 h (100 = growth as untreated, 0 = no growth, -100 = all killed)
Conditions in all cases: 10 µM unless noted
NCI-H23 lung = tested on: NCI-H23 lung
NCI-H226 lung = tested on: NCI-H226 lung
NCI-H322M lung = tested on: NCI-H322M lung
HOP-62 NSCLC = tested on: HOP-62 NSCLC
NCI-H460 lung = tested on: NCI-H460 lung
HOP-92 NSCLC = tested on: HOP-92 NSCLC
NCI-H522 lung = tested on: NCI-H522 lung
A549/ATCC NSCLC = tested on: A549/ATCC NSCLC
786-0 renal = tested on: 786-0 renal
COLO 205 colon = tested on: COLO 205 colon

SMILES	growth (NCI-H23 lung)	growth (NCI-H226 lung)	growth (NCI-H322M lung)	growth (HOP-62 NSCLC)	growth (NCI-H460 lung)	growth (HOP-92 NSCLC)	growth (NCI-H522 lung)	growth (A549/ATCC NSCLC)	growth (786-0 renal)	growth (COLO 205 colon)
N#C/C(=C\c1cccc2cnccc12)n1nnc2cccc(F)c21	27.7%	62.6%	89.9%	53.2%	35.5%	-25% (active)	18.3%	86.6%	56.4%	34.3%
COc1ccc([C@H]2c3cc(OC)c(OC)cc3C=C(C=O)C2CO)cc1OC (stereo not given in full)	62.8%	80.8%	97.8%	62.1%	69.8%	36.8%	32.1%	80.6%	45.7%	45%
O=c1c2cccc(F)c2sc2c(NCCCNCCO)nc3ccccc3c12	49.9%	58%	44%	45.3%	-40.4% (active)	15.4%	44.4%	26.9%	48.5%	-44.4% (active)
COc1ccc(CN2c3ccccc3CCc3ccccc32)cc1F	38.7%	52.9%	57.6%	36.8%	6.64% (active)	36.4%	-36% (active)	21.2%	33.9%	-13.9% (active)
CCOC(=O)c1cn2ncnc(Oc3ccc(NC(=O)NCCN4CCOCC4)c(Cl)c3)c2c1C	99.6%	92.9%	88.7%	87.1%	100%	91.7%	93.9%	99.2%	102%	100%
Cc1ccc(C(=O)NN2C(=O)CSC2c2cccc([N+](=O)[O-])c2)cn1 (stereo not given)	93.2%	95.6%	104%	93%	108%	81.3%	109%	92.9%	106%	105%
CCc1nnc(NC(=O)c2nnn(-c3ccccc3)c2-c2ccco2)s1	91.7%	90.9%	94.2%	92.9%	83.7%	91.3%	90.9%	96.9%	105%	109%
COc1cccc(Cc2cc(-c3ccccc3)nn(CC(=O)c3ccccc3)c2=O)c1	74.2%	60.7%	94.1%	60.4%	37.8%	46.9%	72.4%	79.5%	55.8%	84.9%
CCOC(=O)c1cn2ncnc(Oc3ccc(NC(=O)NCCN(CC)CC)c(Cl)c3)c2c1C	76.6%	91.5%	98.7%	84.2%	104%	41.5%	72.9%	91.5%	72%	57.2%
CCCC1CCC(O)(C(C)(O)C(=O)NC2C(=O)N3NCCCC3C(=O)N(O)C(C)C(=O)N3NCCCC3C(=O)N3NCC(O)CC3C(=O)NC(C)C(=O)OC2C(C)C)OC1CC (stereo not given)	-85.9% (active)	-53.6% (active)	-90.8% (active)	-76% (active)	-82.4% (active)	-61.5% (active)	-25% (active)	-66.4% (active)	-78.6% (active)	-89% (active)
CCN1C(=O)N(CC)C2Nn3c(s/c(=C4\C(=O)Nc5ccccc54)c3=O)=NC21 (stereo not given)	48.6%	79.3%	71.5%	68.4%	23.7%	69.7%	15.4%	55.1%	32%	19.5%
COC(=O)C(Cc1ccccc1)NC(=O)NC(=O)NC(=O)CI (stereo not given)	63.2%	82.9%	108%	102%	92.3%	-26% (active)	-82.1% (active)	99.8%	-3.88% (active)	25.4%
N#Cc1c(-c2ccccc2)nc(SCC(=O)Nc2nc(-c3ccc(Cl)cc3)cs2)[nH]c1=O	84.1%	95.9%	97.9%	90.2%	106%	80.7%	77.6%	94.6%	96.2%	106%
S=c1nc(-c2ccccc2)oc(=NC2CCCCC2)n1C1CCCCC1	61.1%	105%	28.3%	62.8%	10.7%	-24.9% (active)	-25.6% (active)	31.5%	43%	58.8%
C(=N/Nc1ncnc2nc[nH]c12)/c1ccccn1	47.6%	39.9%	22.4%	23.6%	55.8%	19.4%	35.7%	35.2%	21.4%	26.1%
Cc1ccc(-c2nc(SCC(=O)Nc3nc(-c4ccc(Cl)cc4)cs3)[nH]c(=O)c2C#N)cc1	95.1%	89.5%	101%	94%	105%	-13.3% (active)	77.5%	86.7%	93.2%	117%
COc1ccc(C(=O)C(C)C)c2ccccc12	101%	105%	117%	99.8%	101%	83.6%	102%	129%	100%	113%
CCCCn1c(=O)c(-c2cc(-c3ccc(Cl)cc3)nc(-c3ccc(Cl)cc3)c2)cc2ccc(Cl)cc21	97.8%	98.5%	98.4%	97.5%	106%	88.3%	98.4%	105%	103%	105%
CCOC(=O)c1cnn2c3ccccc3n(S(=O)(=O)c3ccc(OC)cc3)c12	28.2%	19.9%	53.7%	35%	18.4%	59.9%	20.6%	28.5%	40.5%	-19.4% (active)
N#Cc1c(Nc2cccc(Cl)c2)sc(C(=O)c2cc3cc(Cl)ccc3o2)c1N	77%	94%	113%	107%	46.7%	8.1% (active)	34.8%	94.1%	96.9%	89%
COc1cc(C2CC(c3cccc(Br)c3)=NN2C(C)=O)cc(OC)c1OC (stereo not given)	24.8%	28%	33%	43.7%	9.31% (active)	78.3%	-13.8% (active)	29.1%	40.7%	2.52% (active)
COc1ccc(CNC(=O)[C@H](O)[C@@H](N)Cc2ccccc2)cc1	99.9%	98.8%	105%	119%	106%	72.8%	95.6%	108%	97.9%	114%
Cc1nc2ccccc2n1-c1ncnc2c1CC(C)c1ccccc1N2C (stereo not given)	85.6%	89.7%	97.8%	68.4%	102%	51.4%	72.5%	70.8%	92%	88%
CN(C)CCCNc1nc2ccccc2c2c(=O)c3cc(F)ccc3sc12	70.6%	91.5%	71.2%	65%	-1.74% (active)	24%	39.2%	57%	59.3%	-34.1% (active)
COc1ccc(C2C(N)=NNC2c2cccc(O)c2)cc1 (stereo not given)	90.2%	84%	90.6%	90.2%	115%	88.3%	89.2%	99.8%	108%	125%
CCCCn1c(-c2ccc(C(=O)O/N=C(\N)c3ccc(OC)cc3)cc2)nc(-c2ccccc2)c1-c1ccccc1	-41.9% (active)	69.5%	62.3%	11.7%	-32.3% (active)	-68.7% (active)	-63.2% (active)	-31.7% (active)	-63.9% (active)	0.164% (active)
O=C(Oc1cccc2ccccc12)Oc1cccc2ccccc12	90.9%	98.5%	104%	96.1%	110%	62.8%	93.8%	107%	110%	127%
